Measurements reported in the supplement of paper PMC6522484.
± gives the standard deviation of the averaged measurements.

How the values were obtained:
DLD1 [1] = assay: cell viability (CellTiter-Glo) relative to plate median (fraction of plate median); higher = more viable cells; details: 5 µM; treatment time 24 h; reporter: 7TFP
Summary of the method: (§1)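 Values are well luminescence normalised to the plate median, from either a firefly luciferase or a CellTiterGlo readout on parallel plates. The cells, colorectal cancer lines stably transduced with lentiviral 7TFP or TCF4/Wnt firefly luciferase reporters, were treated with library compounds at a final 5 µM for 24 h. The mean of two independent replicates is listed.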

HCT116 = assay: as above; details: 5 µM; treatment time 24 h; reporter: TCF4/Wnt
Summary of the method: as §1

SW480 [2] = assay: as above; details: 5 µM; treatment time 24 h; reporter: 7TFP
Summary of the method: as §1

DLD1 [3] = assay: TCF/Wnt firefly luciferase reporter signal relative to plate median (fraction of plate median); higher = higher Wnt reporter signal; details: 5 µM; treatment time 24 h; reporter: 7TFP
Summary of the method: as §1

SW480 [4] = assay: as above; details: 5 µM; treatment time 24 h; reporter: 7TFP
Summary of the method: as §1

Row | Structure (SMILES) | cell viability (DLD1 [1]) | cell viability (HCT116) | cell viability (SW480 [2]) | TCF/Wnt firefly luciferase reporter signal (DLD1 [3]) | TCF/Wnt firefly luciferase reporter signal (SW480 [4])
1 | C=CCSSCC=C | 1.055 ± 0.0071 | 1.045 ± 0.0071 | 1.05 ± 0.078 | 1.1 ± 0.085 | 0.95 ± 0.13
2 | COc1ccc2c(c1OC)C(=O)O[C@H]2[C@H]1c2cc3c(cc2CCN1C)OCO3 | 1.06 ± 0.09 | 1.04 ± 0.061 | 0.9915 ± 0.0078 | 1.08 ± 0.028 | 1.03 ± 0.069
3 | COP(=O)(OC)OC=C(Cl)Cl | 1.05 ± 0.014 | 0.94 ± 0.099 | 0.994 ± 0.037 | 1.04 ± 0.18 | 1.03 ± 0.028
4 | C[N+]1(C)CCCC(OC(=O)C(O)(c2ccccc2)c2ccccc2)C1 (stereo not given) | 0.965 ± 0.036 | 0.936 ± 0.063 | 1.01 ± 0.014 | 1.05 ± 0.014 | 0.957 ± 0.043
5 | CC(C)(C#N)O[C@@H]1O[C@H](CO)[C@@H](O)[C@H](O)[C@H]1O | 0.945 ± 0.078 | 1.06 ± 0.014 | 0.992 ± 0.0014 | 0.953 ± 0.036 | 0.933 ± 0.036
6 | C[C@]12CCC(=O)C(O)=C1CC[C@@H]1[C@@H]2CC[C@]2(C)C(=O)CC[C@@H]12 | 0.956 ± 0.011 | 0.996 ± 0.076 | 0.9485 ± 0.0021 | 1.01 ± 0.023 | 1.01 ± 0.073
7 | CCCCCCCCCCCCOC(=O)[C@H]1OC(=O)[C@H](O)[C@H]1C(=O)OO [Cinatrin C1] | 1.03 ± 0.11 | 1.02 ± 0.033 | 0.995 ± 0.035 | 0.905 ± 0.054 | 0.977 ± 0.033
8 | CCCCCCCCCCCC[C@@H](O)[C@H]1CC[C@H]([C@H](O)CCCC[C@H](O)CCCCC[C@@H](O)CC2=CC(C)OC2=O)O1 (stereo not given in full) [annonacin] | 0.926 ± 0.076 | 0.933 ± 0.014 | 0.92 ± 0.092 | 0.987 ± 0.075 | 0.923 ± 0.018
9 | Oc1cc(Cl)ccc1Oc1ccc(Cl)cc1Cl | 0.936 ± 0.078 | 0.913 ± 0.011 | 0.954 ± 0.021 | 0.983 ± 0.15 | 0.893 ± 0.021
